Dicer processing = blocks human Dicer maturation of pre-miR-21. Q9UPY3. cat-ELCCA pre-miR-21 Dicer processing, chemiluminescence; hits give high values. z-score at 25 µM. hit rate 6% among 47,000; in the data active = z-score above about 3, passing the limit was not always enough;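 also: plate controls were vehicle for no effect and no enzyme for full effect; higher signal means more uncleaved substrate so more Dicer inhibition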
* = called active by the depositor. This is one part of a sample in which hits are shown more often than they occur.

SMILES | Dicer processing
CCOC(=O)c1c[nH]c2ccc(C(F)(F)F)cc2c1=O | -0.83
O=C(N/N=C/c1ccccn1)c1nc2ccccc2nc1C(F)(F)F | 2.19
CCOC(=O)C1=NOC2C(=O)N(c3ccc(F)cc3)C(=O)C12 (configuration not stated) | 1.3
CCSc1nnc2c(n1)OC(CC)=Nc1ccccc1-2 | -1.21
O=C(Nc1ccc(F)cc1)Nc1nc2ccccc2s1 | 0.83
COc1ccc(C[C@H](NC(C)=O)C(=O)O)c(Cl)c1OC | -0.79
O=C(NCc1cccs1)c1nc2ncccn2n1 | -0.35
NC(=O)c1nn2c(c1Cl)NC(c1ccc(Cl)cc1)CC2C(F)(F)F (configuration not stated) | 3.45*
O=C(Cn1cc(C(=O)c2ccco2)c2ccccc21)Nc1ccc(Cl)cc1 | -0.83
CC(c1ccccc1)n1c(SCC(=O)c2cc(-c3ccccc3)no2)n[nH]c1=O (configuration not stated) | -3.1
COc1ccc(NS(=O)(=O)c2ccc(NS(=O)(=O)c3ccc(Cl)cc3)cc2)cc1 | -0.09
Cc1ccc2oc3c(c(=O)c2c1)C(c1ccc(C(C)C)cc1)N(CCCN(C)C)C3=O (configuration not stated) | -0.2
O=C1/C(=C\c2cccs2)N=C(c2ccccc2)N1Cc1ccc(Cl)cc1 | -0.52
CCN(CC)CCCC(C)Nc1nc(C)nc2cc(Cl)ccc12 (configuration not stated) | -0.22
Cc1cc(C)c(Nc2nnns2)c(C)c1 | -2.25
COc1c(C(=O)O)sc(C(=O)O)c1OC | -0.56
O=C(Nc1cc(Cl)c(-n2cccc2)cc1Cl)c1ccc(C(F)(F)F)cc1 | -0.91
Cc1nn(-c2ccc([N+](=O)[O-])cc2)c2[nH]c3ccccc3c(=O)c12 | 4.16*
Cc1ccc(C(=O)CC2(O)C(=O)N(CCc3ccccc3)c3ccc(Br)cc32)s1 (configuration not stated) | 4.9*
N/C(=N\O)c1cc(C(F)(F)F)cc(C(F)(F)F)c1 | -0.11
COc1c(Cl)cc(Cl)c(OC)c1C(=O)NC(=O)Nc1c(Cl)cc(Cl)cc1Cl | 3.16*
COc1cccc2c1OC1(N3CCOCC3)CCCCC1C2C[N+](=O)[O-] (configuration not stated) | 3.59*
O=C(Nc1cccs1)Nc1ccccc1N1CCOCC1 | 1.21
O=C(Oc1ccc(-c2cnc3ccccc3n2)cc1)c1ccc(F)cc1 | 1.74
C#CC(C)(C)NS(=O)(=O)c1cc(Cl)c(Cl)cc1Cl | -0.24
SMILES | Dicer processing
Cc1ccc(CC2CC(=O)N(c3ccncc3)C2=O)cc1 (configuration not stated) | -0.31
CC(=O)N[C@H]1[C@@H](OCc2ccccc2)O[C@H](CO)[C@@H](O)[C@@H]1O | -1.37
CCOC(=O)COc1ccccc1/C=C1\N=C(SCC)SC1=O | -0.54
COC(=O)C1=NOC2C(=O)N(c3ccc(C)cc3)C(=O)C12 (configuration not stated) | 3.59*
CSC1=C(C#N)C(=O)NC(c2cccc3ccccc23)S1 (configuration not stated) | 0.89
Cc1c(C(=O)OC(C)C)c2cc(NS(C)(=O)=O)ccc2n1S(C)(=O)=O | 0
CCOC(=O)CCCSc1nc(N)c2c3c(sc2n1)CCCC3 | 3.13*
CCCCCSc1nnc2[nH]c(=O)cc(N)n12 | 4.47*
COc1ccc(S(=O)(=O)Nc2cc(Cl)c3oc(=O)sc3c2)cc1OC | 4.32*
CCOC(=O)CCc1c(C)c(C#N)c2nc3ccccc3n2c1N1CCN(C)CC1 | 1.15
Cc1ccc(OC(=O)c2ccc(Cl)cc2[N+](=O)[O-])c([N+](=O)[O-])c1 | 2.51
O=C(NCc1ccc(S(=O)(=O)Nc2ccc(N3CCCCC3)cc2)s1)c1ccc(Cl)cc1 | 7.24
Cc1ccc(Oc2ccc([N+](=O)[O-])cn2)c([N+](=O)[O-])n1 | -0.84
CN(C)/C=C/C(=O)c1ccc(Cl)c(Cl)c1 | 4.92*
O=C(O)c1cccc(Cn2ccc([N+](=O)[O-])n2)c1 | -1.35
Fc1cccc(Cl)c1Cn1nnc(-c2ccccc2C(F)(F)F)n1 | 3.1*
Cc1nc(COc2ccc(C(C)(C)C)cc2)sc1C(=O)NN | -1.07
CCOC(=O)CCC(=O)Nc1sc2c(c1C(=O)OCC)CCCC2 | 1.54
CN1CCc2c(sc3c2C(=O)NC(c2ccc(O)c(O)c2)N3)C1 (configuration not stated) | 1.41
COc1cc(C2Nc3ccccc3-c3cc(C)nn32)ccc1O (configuration not stated) | 0.37
O=C(CC1(O)C(=O)N(Cc2ccc(Cl)cc2)c2ccccc21)c1cccs1 (configuration not stated) | 0.52
COc1ccc(Nc2ncnc(N)n2)cc1 | 1.1
O=C(NN1CC(=O)N(c2cc(Cl)cc(Cl)c2)CC1=O)c1cccs1 | -0.11
C/C(=N/NC(=O)c1ccccc1)C(=O)O | 3.29*
O=C(Cc1c(F)cccc1Cl)NC(=O)Nc1ccc(F)c(Cl)c1 | 3.94*
SMILES | Dicer processing
Cc1ccc(C2CC(C(F)(F)F)n3nc(C(=O)N4CCN5CCCC5C4)c(Cl)c3N2)cc1 (configuration not stated) | -1.73
CCOc1cc(C2c3c(oc4ccccc4c3=O)C(=O)N2c2nc(C)c(C(=O)OC)s2)ccc1O (configuration not stated) | 1.47
COc1ccc2ncc(-c3ccc(Cl)c(C)c3)nc2c1 | -0.59
CCOC(=O)c1c(C)n(C)c2cc(-c3ccc(CC)cc3)c(O)cc12 | 3.47*
Cc1ccc(-c2nnc3c4ccccc4c(C)nn23)cc1S(=O)(=O)N1CCC(C)CC1 | 5.48*
CCCc1nnc(N2C(=O)c3oc4ccc(F)cc4c(=O)c3C2c2ccc(OCC)cc2)s1 (configuration not stated) | -1.03
O=C(CSc1nnc(-c2ccc(O)cc2)o1)c1ccc(Cl)cc1 | -2.91
O=C(CSc1ncnc2sc3c(c12)CCCC3)NCc1ccco1 | 0.55
O=C(NCc1cccnc1)c1nn2c(c1Cl)NC(c1ccccc1)CC2C(F)(F)F (configuration not stated) | -1.76
CC(C)(C)NC(=O)c1cc2nc3c(c(C(F)(F)F)n2n1)CCc1ccccc1-3 | 3.58*
CC1CCCCN1CCCNC(=S)Nc1cc(C(F)(F)F)cc(C(F)(F)F)c1 (configuration not stated) | -0.19
O=C(O)CCCNc1nc(Cl)nc(N2CCOCC2)n1 | 4.72*
CSc1nc(/N=C/N(C)C)n2nc(C)cc2n1 | -1.67
CCCc1[nH]nc2c1C(c1ccc(Cl)cc1)C(C#N)=C(N)O2 (configuration not stated) | -3.22
COc1nc2ccccc2nc1CCC(=O)O | 3.79*
O=C1c2oc3ccc(Cl)cc3c(=O)c2C(c2ccc(O)cc2)N1Cc1ccc2c(c1)OCO2 (configuration not stated) | 2.56
Cc1ccc(-c2c3c(=O)n(C)c(=O)n(C)c3cn2C)cc1 | 0.83
CC(=O)c1ccc2c(c1)C(C)C(=O)N2C (configuration not stated) | -0.7
CC1=Nc2ccccc2-c2nnc(SCc3ccc(C)cc3)nc2O1 | 2.58
Cn1nnnc1SCCNCc1cc(Cl)ccc1OCc1ccc(Cl)cc1 | 0.37
O=c1cc(CSC(=S)N2CCSCC2)c2ccccc2[nH]1 | -0.65
Cc1[nH]c2ccccc2c1C(=O)CSc1nnc(-c2ccco2)n1C | 2.93
COc1ccc(N2C(=O)C3C4C(C)=CC(C)(C3C2=O)C2C(=O)N(c3ccc(OC)cc3)C(=O)C42)cc1 (configuration not stated) | 0.79
Cn1cnc(S(=O)(=O)Nc2ccc(C#N)cc2)c1 | -0.68
CC1CCN(CC(C)OC(=O)C2COc3ccccc3O2)CC1 (configuration not stated) | 0.56
SMILES | Dicer processing
COc1ccc(-c2cnc(NCc3cc(Cl)ccc3O)n2C)cc1 | 1.26
COc1ccc(C=NCCc2cccs2)c(O)c1 | 2.31
CCCCOC(=O)C(C)Oc1ccc2c(=O)c(Oc3ccccc3Br)coc2c1 (configuration not stated) | -0.22
Cc1cc(=O)[nH]c(SCCOc2ccc(C)c(C)c2)n1 | -1.29
O=C(O)CC(O)c1nc2ccccc2[nH]1 (configuration not stated) | 1.71
COc1ccc(OC)c(NS(=O)(=O)c2ccc(Cl)cc2)c1 | 1.24
CC(=O)C(C)(C)OC(=O)NCc1cccs1 | -3.2
COCCN1C(=O)c2oc3ccc(F)cc3c(=O)c2C1c1cccc(O)c1 (configuration not stated) | -0.64
FC(F)(F)c1cc(-c2cccc(Br)c2)nc2ncnn12 | 3.87*
Cn1cc(C(=O)O/N=C/c2c(Cl)cccc2Cl)c(C(F)(F)F)n1 | 0.43
CNC(C)CN1c2ccccc2Sc2ccccc21 (configuration not stated) | 2.56
Cc1ccc(C(=O)N(c2ccccc2)C(C)C2CC2)cc1 (configuration not stated) | -0.9
Cc1ccc(S(=O)(=O)Nc2cccc(-c3nnc(Cc4cc(F)cc(F)c4)o3)c2)cc1 | 0.28
